D2 PAM-1 – HTS Assay for Positive Allosteric Modulators of the Human D2 Dopamine Receptor: Primary Screen for Potentiators; potentiation, % at 10 µM; 0.34% of 340,000 active; AID 485347, 2010; HEK293 T-REx D2, calcium flux, EC20 dopamine potentiation; D(2) dopamine receptor (Homo sapiens), P14416;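 active means potentiation over 3 SD above the plate norm, cut at about 30% in these data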; further: 0% is about no effect
Target sequence (P14416 whole entry, looked up): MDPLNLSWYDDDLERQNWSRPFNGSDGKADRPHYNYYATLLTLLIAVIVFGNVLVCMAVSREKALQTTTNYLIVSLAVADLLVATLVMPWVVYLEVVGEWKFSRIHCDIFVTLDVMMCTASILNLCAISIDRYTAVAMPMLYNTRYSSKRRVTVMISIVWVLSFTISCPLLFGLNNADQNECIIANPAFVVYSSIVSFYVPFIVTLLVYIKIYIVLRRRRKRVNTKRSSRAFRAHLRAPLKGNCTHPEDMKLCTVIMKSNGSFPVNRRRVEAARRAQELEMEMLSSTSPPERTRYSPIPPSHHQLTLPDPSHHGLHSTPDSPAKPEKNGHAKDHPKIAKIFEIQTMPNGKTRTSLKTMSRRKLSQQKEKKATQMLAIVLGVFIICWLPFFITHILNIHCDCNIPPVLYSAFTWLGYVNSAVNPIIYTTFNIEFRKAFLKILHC
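Using a no-wash calcium dye in inducible, force-coupled HEK293 Trex cells expressing D2, we tracked fluorescence each second for 180 s after compound, then for 180 s after EC20 dopamine to detect augmented signalling.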
D2 PAM-2 – Beta-Arrestin HTS for Positive Allosteric Modulators of the Human D2 Dopamine Receptor: Potentiators | 0.23% of 360,000 active | D(2) dopamine receptor (Homo sapiens), P14416 | DiscoveRx D2 beta-arrestin cells, luminescence, 90 min; 100% = 57 uM dopamine signal | potentiation, % (test concentration not listed); in the data active means potentiation above about 50%; inconclusive means mostly about 30% to 49%
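D2 cells co-treated with compound plus 50 nM dopamine (EC20) for 90 min at 37 deg C to detect potentiation. Beta-arrestin recruitment was read as enzyme-fragment luminescence after 1 h at ambient temperature. Full response was set by 57 uM dopamine.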
D2 ag-1 – HTS Assay for Allosteric Agonists of the Human D2 Dopamine Receptor: Primary Screen for Agonists; D(2) dopamine receptor (Homo sapiens), P14416; HEK293 T-REx D2 cells, calcium flux agonist mode; activation, % at 2 µM; 0.53% of 340,000 active;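 active means activation over 3 SD above normal in the single-dose calcium agonist read, cut at about 30% in these data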; further: 0% is about no effect
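Agonism is scored from calcium flux in a force-coupled, inducible HEK293 cell line expressing D2, read kinetically for 180 s after compound addition against dopamine controls.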
D2 antag – HTS Assay for Allosteric Antagonists of the Human D2 Dopamine Receptor: Primary Screen for Antagonists; D(2) dopamine receptor (Homo sapiens), P14416; HEK293 TREx D2 cells, calcium flux, dopamine EC80; 2% of 340,000 active; inhibition, % at 10 µM; AID 485344, 2010; in the data active means inhibition above about 30%; inactive means below that, where a call was filed; further: 0% is about no effect
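Calcium mobilization kinetics were recorded at 1 s intervals in tetracycline-induced HEK293 T-REx D2 cells, first for 180 s after compound addition and then 180 s after EC80 dopamine.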
D2 ag-2 – Beta-Arrestin HTS for Positive Allosteric Modulators of the Human D2 Dopamine Receptor: Agonists | D(2) dopamine receptor (Homo sapiens), P14416 | DiscoveRx PathHunter D2 beta-arrestin, luminescence, 90 min; 100% = 57 uM dopamine signal | activation, % (test concentration not listed) | 0.084% of 360,000 active; in the data active means activation above about 40%; inconclusive means between about 15% and that limit
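DiscoveRx PathHunter D2 beta-arrestin cells (2,100/well) attached overnight, then compound-stimulated 90 min at 37 C in HBSS/10 mM HEPES/0.1% Tween-20 buffer; beta-galactosidase complementation read by luminescence after 1 h at ambient temperature. Dopamine 57 uM final (EC100) as control.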
Starred values were filed as active, the others as inactive; ? = inconclusive; / = not tested or not shown. The list is not random: actives were taken first. Their share in the collection is about 2.4%.

SMILES	D2 PAM-1	D2 PAM-2	D2 ag-1	D2 antag	D2 ag-2
Nc1c(C(=O)NCc2ccco2)c2nc3ccccc3nc2n1CCN1CCCCC1	30*	-9	3	-8	-1
COc1ccccc1N1CCN(Cc2ccccc2Cl)CC1	-21	-14	4	79*	-2
CCCC1=Nc2cc(C(=O)NC3CCC(C)CC3)ccc2Sc2ccccc21 (centres undefined)	-5	/	/	/	/
O=C1CC(c2ccc(F)cc2)c2c(c3ccccc3oc2=O)O1 (centres undefined)	9	/	/	/	/
O=[N+]([O-])c1cccc(CN2CCN(Cc3ccc(Cl)cc3)CC2)c1	-19	-21	0	50*	-3
CCOC(=O)c1ccc(NC(=O)c2cccn(Cc3ccccc3F)c2=O)cc1	11	/	1	/	/
CCOC(=O)C1CCCCC12C(C#N)=C(N)Oc1n[nH]c(C)c12 (centres undefined)	-2	-9	1	30*	-4
O=c1cccc2n1CC1CC2CN(C(c2ccccc2)c2sc3ncnn3c2O)C1 (centres undefined)	4	-1	1	32*	-2
N#Cc1cc2c(nc1SCC(=O)Nc1ccc(F)c(Cl)c1)C1CCN2CC1	3	/	0	/	/
CCCCOc1ccc(CCN)cc1Cl	3	-20	3	42*	-6
COc1ccc(C(=O)N2CCCC2=O)cc1	5	-6	1	40*	-4
CC(=O)OCC[N+](C)(C)C	6	1	45*	-17	-4
CN1CCN(c2cc([N+](=O)[O-])ccc2Cl)CC1	-33	-9	1	69*	-4
Cc1ccccc1-n1nc(C)c2c1NC(=O)CSC2c1ccc(N(C)C)cc1 (centres undefined)	5	/	3	/	/
Cc1cccc(CS(=O)(=O)Cc2ccc(C(=O)N3CCC4(CC3)OCCO4)o2)c1	11	16	-1	40*	-3
O=C(C[N+]12CCC(CC1)C(CO)C2)c1ccc([N+](=O)[O-])cc1 (centres undefined)	1	2	1	8	-3
COc1cccc(CN2CCN(c3ccc(F)cc3)CC2)c1OC	/	-28	/	/	-1
Cc1cccc(-n2c(CC3C(=O)Nc4ccc(C)cc43)nc3ccccc3c2=O)c1 (centres undefined)	4	/	4	/	/
COc1ccc(C(CNC(=O)c2ccc3c(c2)CCC3)N(C)C)cc1 (centres undefined)	-28	-17	-1	80*	-4
COc1cccc(C(c2nnnn2Cc2ccccc2)N2CCC3(CC2)C(=O)NCN3c2ccccc2)c1OC (centres undefined)	/	7	/	/	12
Cc1cc(OCC(=O)N2CCN(CCc3ccncc3)CC2)ccc1Cl	1	/	1	/	/
CN1CCN(c2c(F)cc([N+](=O)[O-])c(N)c2Br)CC1	-19	-16	0	35*	-4
Cc1oc(-c2ccc(Cl)cc2)nc1CN1C(=O)CN=C(c2ccccc2)c2ccccc21	-4	/	/	/	/
Clc1ccc(C(OCCN2CCCCC2)c2ccccc2)cc1 (centres undefined)	-20	0	0	43*	-6
CCc1ccc(OCC(=O)N2CCN(CCc3ccncc3)CC2)cc1	19	/	/	/	/
SMILES	D2 PAM-1	D2 PAM-2	D2 ag-1	D2 antag	D2 ag-2
Cc1ccc(OCC(=O)Nc2ccc(Cl)cc2C(=O)c2ccccc2)cc1C	-6	/	/	/	/
COC(=O)C1C=C2c3cccc4[nH]cc(c34)CC2N(C)C1 (centres undefined)	-30	/	79*	62*	/
O=C1C=C(N2CC2)c2ccccc2C1=O	/	4	/	/	51*
Cc1cc(O)c(CN2CC=C(c3ccccc3)CC2)cc1C(C)C	-26	-16	1	75*	-3
COc1ccccc1N1CCN(Cc2ccc(SC)cc2)CC1	-21	-82	-1	79*	-3
CC(C)Oc1ccc(CCN)cc1Cl	-6	-14	1	8	1
CCC12CN3CC(CC)(CN(C1)C3c1c(C)[nH]c(=O)[nH]c1=O)C2=O (centres undefined)	5	/	0	/	/
CC(C)c1ccc(NC(=O)CN2C(=O)CN=C(c3ccccc3)c3ccccc32)cc1	2	/	0	/	/
N#Cc1cc2c(nc1SCC(=O)Nc1ccc(OC(F)(F)F)cc1)C1CCN2CC1	-3	/	0	/	/
CCn1c(O)c(C=Nc2ccc(N3CCOCC3)cc2)c(=O)n(CC)c1=S	-2	12	35*	14	0
CN1CCN(c2c[nH]c(=O)[nH]c2=O)CC1	13	8	1	36*	-1
Cc1cc(C)cc(N2C(=O)NC(=O)/C(=C\c3cccn3-c3ccccc3)C2=O)c1	19	-2	4	-6	-3
CCOc1ccc(C2C(C#N)=C(N)Oc3c2c(=O)oc2ccccc32)cc1 (centres undefined)	-4	-11	-1	31*	-3
COc1cccc(CNCCc2c[nH]c3ccccc23)c1OC	-21	-26	0	52*	-3
O=Cc1c(C(=O)O)n(Cc2ccc(Cl)cc2)c2ccccc12	-7	-11	31*	5	-1
C[C@@H]1C[C@H]2OC(=O)C3(CO3)[C@H]2[C@H](O)[C@]2(C)C(=O)C3OC3[C@@H]12 (some centres undefined)	15	/	0	41*	/
CCCC1=Nc2cc(C(=O)NCCCN(CC)CC)ccc2Sc2ccccc21	-13	/	1	/	/
C[n+]1c(-c2ccccc2)c2cc(N)ccc2c2ccc(N)cc21	-6	25	5	-11	7
C1=C(CCNCc2ccccc2)CCCC1	-13	-8	0	39*	-3
CSc1ncc(CN2CCCC(C(=O)c3ccccc3SC)C2)cn1 (centres undefined)	-15	-34	-1	5	-5
O=c1c2ccccc2nc(/C=C/c2cccc3ccccc23)n1-c1ccccc1Cl	-3	/	/	/	/
CCN(CC)c1ccc(CN2CC=C(c3ccc(F)cc3)CC2)cc1	-24	-44	0	41*	-1
Cc1[nH]c2ccccc2c1C(=O)CN1CC=C(c2ccccc2)CC1	-28	-8	3	10	-3
Cc1ccc(C2CC3CCC(C2)N3Cc2ccccc2F)cc1 (centres undefined)	-30	-14	-1	68*	1

Bioassay records deposited in PubChem BioAssay by National Center for Advancing Translational Sciences (NCATS).
